Shown are actives, neighbours in structure and some others; about 3.1% of the full set was active somewhere.
IL-2 act – IL-2 activation | IL-2 activation reporter assay, cell-based qHTS; stimulated with anti-CD3/CD4/CD28 beads; in transgenic mouse T cells | activation, % (series mostly up to about 46 µM) | 360,000 compounds, 0.065% hits | AID 652025; in the data active = activation above about 50%; inconclusive = mostly about 30% to 49%; note: 0% is about no effect
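Unstimulated transgenic mouse T cells preincubated 60 min with compound, then stimulated with anti-CD3/anti-CD4-coated beads plus anti-CD28 for 18 h at 37 degrees C. IL-2 response read as EGFP and DsRed fluorescence by plate cytometry.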
BRCA1 expr up – BRCA1 expression activation; MCF7-BRCA1-FFLuc reporter, luminescence, 48 h; response scale: scaled: vehicle 0%, 10 µM genistein 100%; Potency, µM (titrated, usually from 46.1 µM), for the others: top-dose activation, most hits filed as activators; 380,000 compounds, 1.1% hits; AID 624202; note: potency is the fitted concentration of half-maximal effect; nearly all actives have a fitted effect of over 80% in size
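MCF7-BRCA1-FFLuc, 2000 cells/well; 2 h attach, 37 °C/5% CO2; compound 48 h; luciferase substrate 15 min; luminescence end-point. Norm. to genistein 10 microM max activation and DMSO; concentration-response curves fitted.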
Nrf2 ARE act – Nrf2 pathway activation; AREc32 ARE-luciferase reporter (MCF7-derived line), luminescence, 24 h; Potency, µM (series often up to 46.1 µM), for inactives: at the top dose activation, most hits filed as activators; 410,000 compounds, 0.31% hits; note: potency is the fitted concentration of half-maximal effect; % of control where 0% means no effect; nearly all actives have a fitted effect of over 65% in size
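ARE-driven firefly luciferase activity in AREc32 cells measured after a 24 hr compound exposure at 37 deg C, using Steady-Glo reagent and a 30 min room-temperature hold.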
ELG1 DNA repair – blocks ELG1-dependent DNA repair in HEK293T cells; HEK293T ELG1-luciferase reporter, luminescence, 16 h; DNA damage induced by 5-fluorouridine; Potency, µM (doses to about 46.1 µM), without a hit: at the highest dose activity change, negative = inhibition, hits mostly inhibitors; 330,000 compounds, 2.3% hits; AID 504467; note: potency is the fitted concentration of half-maximal effect; % is set by controls: 0 for no effect and ±100 for the full control effect; nearly all actives have a fitted effect of over 55% in size
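Cells (2,000 per well) received 5-fluorouridine plus test compound or DMSO and were incubated 16 hr at 37 °C, 5% CO2. Luciferase activity was read by luminescence 30 min after ONE-Glo addition; signal suppression marked inhibition of damage-induced ELG1 function.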
Starred values were filed as active, the others as inactive; ? = inconclusive; / = no result shown; [ ] = remark or other dose. Unless noted, calls come from the whole dose curve; as a rule, active = well fitted curve in the direction sought with a large enough effect; inconclusive = small, poorly fitted or top-dose-only effect, or another doubt; inactive = no such curve, though single readings can be large; an effect the other way counts as inactive or inconclusive.

SMILES	IL-2 act	BRCA1 expr up	Nrf2 ARE act	ELG1 DNA repair
Cc1cc(-c2ccccc2)nc(N/N=C/c2ccc([N+](=O)[O-])cc2)n1	-3	-3%	4%	13µM*
Cc1ccc(-n2nnnc2CNC(=O)c2ccccc2F)cc1C	/	/	0%	/
O=C(c1ccco1)N1CCN(C(=O)c2cnn3c2NC(c2cccs2)CC3C(F)(F)F)CC1 (stereo unspecified)	2	-14%	0%	?
CC(=O)c1cccc(NC(=O)c2ccc3c(=O)n4c(nc3c2)CCCCC4)c1	1	0%	3%	-20%
CCOC(=O)c1cc(-c2ccc(OC)cc2)nc2c1c(C)nn2CCC#N	1	-27%	-1%	3.7µM*
Cc1nc(-c2ccc(C(=O)Nc3ccccc3F)cc2)cs1	0	10µM*	-2%	?
O=C(Nc1ccc2ncccc2c1)Nc1ccc2ncccc2c1	-2	?	4%	?
O=C(Nc1ccc2c(c1)CCC2)c1cnccn1	-1	3.5µM*	0%	?
COC(=O)c1ccc(COc2cccc(C)c2C)cc1	1	10µM*	0%	?
CN(C)c1ccc(C2C=Cc3ccccc32)c2ccccc12 (stereo unspecified)	/	-40%	/	/
Cc1ccc(NC(=S)NNc2ncc(C(F)(F)F)cc2Cl)c(C)c1	0	-47%	-1%	21µM*
O=C(NC(=S)Nc1nc2c(s1)CCCC2)c1ccccc1	1	28%	2.5µM*	?
Cc1ccccc1C(=O)Nc1ccc2c(C#N)c3nc4ccccc4nc3n2c1	-5	-18%	0%	18µM*
Cc1cc2nc(-c3ccc(SCc4ccc(C(=O)O)cc4)nc3)[nH]c2cc1C	0	11µM*	3%	?
CN(C)CCCN1C(=O)c2cccc3c([N+](=O)[O-])ccc(c23)C1=O	1	-104%	-4%	13µM*
O=C(CCSc1ccc(Cl)cc1)N1CCCCCC1	-1	13µM*	4%	?
O=Cc1ccc(/C=C2/C=Cc3ccccc32)cc1	/	7%	/	/
CN(C)c1ccc(N=Nc2cccc(F)c2)cc1	-4	1.6µM*	4%	?
CN(C)c1c2ccccc2nc2c(F)c(F)c(F)c(F)c12	-1	-69%	?	?
CCOc1nc(Nc2ccc(F)cc2)nc(N2CCN(c3ccc(OC)cc3)CC2)n1	-2	-42%	0%	?
OC(c1ccc(F)cc1)c1ncc(-c2ccc3ccccc3c2)[nH]1 (stereo unspecified)	-1	4%	1%	/
Cc1ccsc1/C=C(\CC(=O)O)c1nc2ccccc2o1	-2	7.9µM*	2%	11%
COc1ccc2c(c1)c1c(c(=O)n(-c3ccc(OC)c(OC)c3)c(=O)n1Cc1ccc(F)cc1)n2C	/	7%	0%	/
CC(C)OC(=O)c1cn(-c2ccccc2)nc1-c1ccc2c(c1)OCCO2	-2	-40%	0%	23µM*
Nc1nccc(/C=C/c2ccc(Cl)cc2)n1	-3	?	?	?
SMILES	IL-2 act	BRCA1 expr up	Nrf2 ARE act	ELG1 DNA repair
COc1ccc(CCNC(=O)Cn2c(=O)n(-c3cc(OC)c(OC)c(OC)c3)c(=O)c3ccccc32)cc1OC	/	/	0%	/
CCOc1ccc(/C=N/NC(=O)c2cc3c(OC)cc(OC)cc3[nH]2)cc1OC	-1	-67%	0%	23µM*
O=C(NCc1ccccc1)C(c1ccccc1)n1c(C2CC2)nc2ccccc21 (stereo unspecified)	-1	/	/	/
COc1ccccc1OCc1cc(-c2ccccc2)no1	-3	2.8µM*	2%[9.22 µM]	?
Cc1cccc(Nc2nc3ccccc3n3c(N)nnc23)c1	/	/	9%	/
CCOc1ccc(NC(=O)C(=O)NCC(c2cccnc2)N2CCc3ccccc32)cc1 (stereo unspecified)	/	/	-1%	/
Cc1occc1C(=O)NCc1cccs1	3	-2%	-1%	15%
COc1ccc(C(=O)Nc2cccc(NC(=O)c3cccs3)c2)cc1OC	1	36%	8%	15µM*
CCCn1cc(S(=O)(=O)c2cccc(Cl)c2)c(=O)c2cc(F)c(N3CCCC3)cc21	/	/	0%	/
CCOc1ccc(NC(=O)C2Cc3ccccc3N2C(=O)c2ccccc2)cc1 (stereo unspecified)	/	/	0%	/
O=c1[nH]c2ccccc2c(O)c1O	1	-14%	5%	3.3µM*
CCOC(=O)c1ccc(CN(Cc2ccc(F)cc2)S(=O)(=O)c2ccc(F)c(C(=O)Nc3cc(Cl)ccc3OC)c2)cc1	/	/	1%	/
COc1ccc2c(C(=O)NCCCCO)c(-c3ccc(S(C)(=O)=O)cc3)sc2c1	1	3%	2%	-9%
Cc1ccc(CC(=O)Nc2nc3c(s2)CCCC3)cc1	2	44%	3%	?
CCNC(=S)N1CCc2cc(OC)c(OC)cc2C1COc1ccc(F)cc1 (stereo unspecified)	-1	-18%	0%	?
COc1ccc2c(c1)CCc1c(C(=O)NCc3ccco3)noc1-2	-1	6.3µM*	3%	?
COc1cc2c(NC3CCN(C)CC3)nc(N3CCN(C)CC3)nc2cc1OCCCN(C)C	/	0%	/	/
CN(CCC#N)C(=O)COC(=O)c1ccccc1C(=O)c1ccc(Cl)c([N+](=O)[O-])c1	-1	-16%	16µM*	20%
O=S(=O)(c1ccc(Cl)cc1)c1nc(-c2cccs2)oc1SCc1ccc(F)cc1	/	/	0%	/
Cc1ccc(C)c(Cn2nnc3c(=O)[nH]c(C4CCN(C(=O)c5cccs5)CC4)nc32)c1	0	-70%	0%	?
Cn1c(C(=O)NCc2cccc(Cl)c2)cc2oc3ccccc3c21	/	44%	-1%	/
N#CC(=Cc1ccccn1)c1nc(-c2ccc(Cl)cc2)cs1	-2	-42%	13µM*	/
CC1(C)Cc2c(sc3c2c(=N)n(Cc2ccco2)c(=O)n3Cc2ccc(F)cc2)CO1	-1	-43%	0%	18µM*
C=CCSc1nnc(-c2ccc(Cl)cc2Cl)o1	0	?	?	?
O=c1c2c(nc3c(-c4ccc(Cl)cc4)c[nH]n13)CCCC2	0	-94%	-1%	10µM*
COc1ccc(/C=N/NC(=O)c2cc3c(ccc4ccccc43)o2)c(OC)c1	-2	0%	0%	?
CC(C)Cc1nc(NCCN2CCOCC2)c(C#N)c2c1COC(C)(C)C2	0	-18%	0%	?
O=C(Nc1ccc(N2CCN(C(=O)c3ccccc3)CC2)cc1)c1ccc(Br)o1	0	8%	0%	?
C[C@@H]1Cc2c(O)c(O)cc(O)c2C(=O)O1	1	9%	4%	-3%

Screening results as filed in PubChem BioAssay.
